Source: PubChem BioAssay
For part of these data: Entries with a potency or affinity are not part of this list. The source made the active and inactive calls.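 How the source made its calls, unless noted: active means signal rise over 3 SD above mean of control wells given weak agonist, in both repeats and first screen; inactive means the rest.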

Key:
[1] = system: TRPC4 beta (transient receptor potential cation channel C4), mouse; experiment: TRPC4 cation channel opening, retest – cell-based, Fluo4 calcium, HEK293 TRPC4beta/mu-opioid, duplicates, 10 µM, confirmation (AID 2426;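 active means fluorescence ratio normalized to control raised more than 50% in primary screen plus both repeat runs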;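 on activation: percent rise of integrated ratio over buffer wells lacking compound which define 0%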); conditions: Fluo4 calcium fluorescence, at 10 µM; stronger effect = higher value
[2] = system: transient receptor potential cation channel C4 beta (TRPC4), mouse; experiment: TRPC4 cation channel opening, second retest – cell-based, second round, Fluo4, HEK293 TRPC4beta/mu-opioid, 1 µM, confirmation (AID 2461;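 active means primary screen active and over 50% activation in each of two duplicate runs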;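 on activation: 0% = wells without test compound as baseline of integrated fluorescence ratio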); conditions: Fluo4 calcium fluorescence, at 1 µM; stronger effect = higher value
[3] = system: TRPC4 (transient receptor potential cation channel C4 beta), mouse; experiment: potentiation of DAMGO EC20 TRPC4 response – cell-based, second round, Fluo-4, HEK293 TRPC4beta/mu-opioid, 1 µM, confirmation (AID 2554;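 active means primary screen hit whose fluorescence ratio, in both repeats, exceeds the weak agonist control mean by 3 SD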); conditions: DAMGO EC20, Fluo-4 calcium flux, at 1 µM; stronger effect = higher value
[4] = system: TRPC4 beta (transient receptor potential cation channel C4), mouse; experiment: potentiation of DAMGO EC20 TRPC4 response – cell-based, Fluo-4, HEK293 TRPC4beta/mu-opioid, confirmation (AID 2555;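 active means primary screen hit whose calcium fluorescence ratio, in both repeats, exceeds the weak agonist control mean by 3 SD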); conditions: DAMGO EC20, Fluo-4 calcium flux, at 10 µM; stronger effect = higher value
[5] = biological target: Short transient receptor potential channel 4 (Mus musculus) (UniProt Q9QUQ5); experiment: blockers of DAMGO-evoked TRPC4 calcium flux – cell-based, Fluo4, HEK293 TRPC4beta/mu-opioid, confirmation (AID 2636;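 active means calcium signal cut by more than 3 SD below the full-agonist control yet still positive, in both repeats and the earlier primary screen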); conditions: at 10 µM; stronger effect = higher value
[6] = biological target: Short transient receptor potential channel 4 (Mus musculus) (UniProt Q9QUQ5); experiment: blockers of DAMGO-evoked TRPC4 calcium flux – cell-based, second round, Fluo4, HEK293 TRPC4beta/mu-opioid, 1 µM, confirmation (AID 2637;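 active means calcium signal ratio cut to more than 3 SD under the fully stimulated control mean yet still positive, in both repeats and the primary screen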); conditions: at 1 µM; stronger effect = higher value
[7] = biological target: Short transient receptor potential channel 4 (Mus musculus) (UniProt Q9QUQ5); experiment: calcium entry via TRPC4 opening agents – cell-based, HEK293 TRPC4/mu-opioid, Fluo-4 calcium, dose response (AID 434937;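 active means primary screen activator hit with a dose response curve and TRPC4 channel activation at any tested dose; inactive means no activation, no dose response, or not a primary hit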)
[8] = biological target: Short transient receptor potential channel 4 (Mus musculus) (UniProt Q9QUQ5); experiment: potentiation of DAMGO-evoked TRPC4 calcium signal – cell-based, HEK293 TRPC4/mu-opioid, Fluo-4 calcium, EC20 DAMGO, dose response (AID 434941;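 active means earlier screen potentiator hit that boosts the TRPC4 ion channel at some dose, with a dose response; inactive means no potentiation, no dose response, or not a prior hit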;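 further: calcium entry triggered by an EC20 dose of DAMGO at the co-expressed mu-opioid receptor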)
[9] = biological target: Short transient receptor potential channel 4 (Mus musculus) (UniProt Q9QUQ5); experiment: block of DAMGO-driven TRPC4 calcium entry – cell-based, HEK293 TRPC4/mu-opioid, Fluo-4 calcium, dose response (AID 434942;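 active means primary screen inhibitor hit that blocks the TRPC4 channel at some tested dose, yielding a dose curve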)
[10] = biological target: Short transient receptor potential channel 6 (Mus musculus) (UniProt Q61143); experiment: TRPC6 blockade by TRPC4 inhibitor hits – cell-based, HEK293, membrane potential dye, duplicate, selectivity assay for TRPC4 inhibitor project, confirmation (AID 434948;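 active means active in primary screen and both duplicates, each dropping signal beyond three positive-control SD with fluorescence still positive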); conditions: HEK293 TRPC6, membrane potential dye fluorescence, at 10 µM, stimulated with maximal-effect acetylcholine; stronger effect = higher value
[11] = biological target: Short transient receptor potential channel 6 (Mus musculus) (UniProt Q61143); experiment: TRPC6 opening by TRPC4 activator hits – cell-based, HEK293, membrane potential dye, duplicate, selectivity assay for TRPC4 activator project, confirmation (AID 434950;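 active means membrane potential signal rise above negative control mean plus 3 SD in both duplicates, also active in the earlier TRPC4 screen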;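 on activation: 0% = buffer only wells and 100% = acetylcholine maximal-effect wells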); conditions: HEK293 TRPC6, membrane potential fluorescence, at 10 µM; activation: stronger effect = higher value; outcome: activation
[12] = biological target: Short transient receptor potential channel 6 (Mus musculus) (UniProt Q61143); experiment: positive modulators of mouse TRPC6 channel – HEK293 cells, membrane potential dye, duplicate, selectivity assay for TRPC4 potentiator project, confirmation (AID 434952;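 active means compound raising the membrane signal above positive-control mean plus 3 SD in both repeats, and a primary screen hit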); conditions: HEK293 TRPC6, membrane potential dye fluorescence, at 10 µM, maximal acetylcholine added after compound; stronger effect = higher value
[13] = biological target: Short transient receptor potential channel 4 (Mus musculus) (UniProt Q9QUQ5); experiment: calcium flux activators in TRPC4/5HT1a cells, counter-screen for TRPC4 activator project, cell-based, second counter screen, HEK293 TRPC4/5HT1a, Fluo-4 (AID 434977;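 active means calcium signal rise above buffer-control mean plus 5 SD in both duplicates, and also a hit in the primary screen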;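 on activation: plate controls were assay buffer for no effect and maximal serotonin response for full effect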); conditions: Fluo-4 calcium flux, at 10 µM; stronger effect = higher value
[14] = serotonin-gated TRPC4 signal block – cell-based, second counter screen, HEK293 TRPC4/5HT1a, Fluo-4, counter-screen for TRPC4 inhibitor project, confirmation (AID 434978;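 active means primary screen active whose calcium signal fell more than 3 SD beyond the full-serotonin control mean in both duplicate plates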;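 on outcome: serotonin given first at submaximal then at maximal dose after compound preincubation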); conditions: Fluo-4 calcium flux, at 10 µM, serotonin added to trigger calcium flux; stronger effect = higher value
[15] = system: TRPC4 (mouse), co-expressed with 5HT1a in HEK293; experiment: enhancement of serotonin-evoked TRPC4 response – cell-based, second counter screen, HEK293 TRPC4/5HT1a, Fluo-4, counter-screen for TRPC4 potentiator project, confirmation (AID 434979); conditions: Fluo-4 calcium flux, at 10 µM, serotonin added at its EC20 dose; stronger effect = higher value
[16] = nonspecific calcium rise without TRPC4 – cell-based, HEK293 mu-opioid receptor line, counter-screen for TRPC4 activator project, confirmation (AID 449723;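 active means hit in primary screen, with calcium signal over 5 SD above buffer well mean in both duplicates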;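 further: counter screen cells carry the mu-opioid receptor alone and lack TRPC4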); conditions: HEK293 mu-opioid cells, Fluo-4 calcium fluorescence, at 10 µM; stronger effect = higher value
[17] = nonspecific potentiation of DAMGO calcium response – cell-based, HEK293 mu-opioid receptor line, counter-screen for TRPC4 allosteric potentiator project, confirmation (AID 449724;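 active means calcium signal rise more than 3 SD above the low-dose agonist control mean, in both duplicate plates and the primary screen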); conditions: HEK293 mu-opioid receptor cells, Fluo-4 calcium flux, at 10 µM, compound added before EC20 DAMGO stimulus; stronger effect = higher value

Sequence of Short transient receptor potential channel 4 (Mus musculus) (Q9QUQ5 whole entry, looked up): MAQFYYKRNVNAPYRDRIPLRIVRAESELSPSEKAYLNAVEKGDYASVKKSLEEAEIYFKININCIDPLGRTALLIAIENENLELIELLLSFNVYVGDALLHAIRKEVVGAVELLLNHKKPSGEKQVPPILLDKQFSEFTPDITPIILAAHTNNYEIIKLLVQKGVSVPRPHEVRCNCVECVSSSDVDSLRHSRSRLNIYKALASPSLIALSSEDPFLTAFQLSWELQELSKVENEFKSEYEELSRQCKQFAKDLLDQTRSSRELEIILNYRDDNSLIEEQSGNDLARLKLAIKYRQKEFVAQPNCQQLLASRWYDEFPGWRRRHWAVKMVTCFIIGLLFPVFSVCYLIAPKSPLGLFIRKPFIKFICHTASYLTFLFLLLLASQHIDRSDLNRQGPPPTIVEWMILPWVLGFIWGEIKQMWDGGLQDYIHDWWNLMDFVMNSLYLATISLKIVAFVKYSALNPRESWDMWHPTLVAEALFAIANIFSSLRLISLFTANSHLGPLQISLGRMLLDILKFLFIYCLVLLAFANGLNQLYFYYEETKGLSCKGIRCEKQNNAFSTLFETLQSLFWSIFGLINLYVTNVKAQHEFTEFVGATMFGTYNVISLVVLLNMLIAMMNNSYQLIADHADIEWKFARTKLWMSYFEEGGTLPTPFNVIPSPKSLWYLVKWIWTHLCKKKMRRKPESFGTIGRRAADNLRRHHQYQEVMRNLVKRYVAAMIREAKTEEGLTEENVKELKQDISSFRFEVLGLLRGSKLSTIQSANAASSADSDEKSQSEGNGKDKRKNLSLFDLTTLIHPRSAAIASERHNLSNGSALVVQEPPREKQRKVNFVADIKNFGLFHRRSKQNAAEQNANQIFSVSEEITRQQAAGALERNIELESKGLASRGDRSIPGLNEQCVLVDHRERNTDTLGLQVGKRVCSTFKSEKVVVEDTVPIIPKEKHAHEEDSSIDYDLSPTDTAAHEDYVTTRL
Sequence of Short transient receptor potential channel 6 (Mus musculus) (Q61143 whole entry, looked up): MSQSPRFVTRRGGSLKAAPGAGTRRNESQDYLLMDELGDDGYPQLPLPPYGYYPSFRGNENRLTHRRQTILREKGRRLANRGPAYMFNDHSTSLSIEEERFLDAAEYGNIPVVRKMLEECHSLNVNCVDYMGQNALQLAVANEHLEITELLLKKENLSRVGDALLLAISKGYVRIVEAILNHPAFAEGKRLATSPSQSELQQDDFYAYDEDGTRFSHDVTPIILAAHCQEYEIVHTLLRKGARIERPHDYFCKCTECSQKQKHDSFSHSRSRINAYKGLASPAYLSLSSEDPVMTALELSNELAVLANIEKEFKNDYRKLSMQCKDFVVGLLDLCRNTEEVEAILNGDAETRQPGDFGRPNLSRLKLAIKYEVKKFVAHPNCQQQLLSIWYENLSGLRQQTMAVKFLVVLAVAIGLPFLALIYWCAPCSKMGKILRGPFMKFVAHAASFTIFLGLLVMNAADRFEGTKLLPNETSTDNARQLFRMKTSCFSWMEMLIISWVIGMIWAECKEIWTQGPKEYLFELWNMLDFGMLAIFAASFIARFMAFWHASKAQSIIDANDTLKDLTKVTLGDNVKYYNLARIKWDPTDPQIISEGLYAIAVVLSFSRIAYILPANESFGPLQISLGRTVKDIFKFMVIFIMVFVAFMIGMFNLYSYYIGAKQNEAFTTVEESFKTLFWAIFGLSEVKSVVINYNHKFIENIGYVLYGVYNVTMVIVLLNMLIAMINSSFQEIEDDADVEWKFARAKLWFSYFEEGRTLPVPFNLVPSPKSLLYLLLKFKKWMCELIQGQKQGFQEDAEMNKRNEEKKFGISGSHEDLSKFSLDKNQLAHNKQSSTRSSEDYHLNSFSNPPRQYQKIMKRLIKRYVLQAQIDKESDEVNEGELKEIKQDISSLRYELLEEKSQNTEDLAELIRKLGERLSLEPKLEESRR

COc1ccccc1-c1cc(-c2ccccc2)nc(=O)[nH]1
active: potentiation [4] 22% | potentiation [15] 51.2%
inactive: outcome [1] | outcome [2] | outcome [3] | outcome [5] | outcome [6] | outcome [7] | outcome [8] | outcome [9] | outcome [10] | outcome [11] | outcome [12] | outcome [13] | outcome [14] | outcome [16] | outcome [17]

CCOc1ccc(OCC(O)CNC2CCN(Cc3ccccc3)CC2)cc1 (stereo not given)
inactive: outcome [3] | outcome [4] | outcome [6] | outcome [7] | outcome [8] | outcome [9] | outcome [12] | outcome [15] | outcome [16] | outcome [17]
active: activation [1] 144% | activation [2] 94% | inhibition [5] 36% | inhibition [10] 34.5% | activation [11] 83% | activation [13] 35.4% | inhibition [14] 25.6%

CC(C)(C)n1cnc2cc(NCc3ccc(Br)cc3)ccc21
active: potentiation [15] 8.63%
inactive: outcome [1] | outcome [2] | outcome [3] | outcome [4] | outcome [5] | outcome [6] | outcome [7] | outcome [8] | outcome [9] | outcome [10] | outcome [11] | outcome [12] | outcome [13] | outcome [14] | outcome [16] | outcome [17]

COc1ccc(OCCN(C)Cc2c(O)ccc3ccccc23)cc1
inactive: outcome [1] | outcome [2] | outcome [3] | outcome [4] | outcome [5] | outcome [6] | outcome [7] | outcome [8] | outcome [9] | outcome [10] | outcome [11] | outcome [12] | outcome [13] | outcome [14] | outcome [15] | outcome [16] | outcome [17]

COc1ccc(/C=C2/SC(=S)N(NS(=O)(=O)c3ccc(C)cc3)C2=O)cc1
inactive: outcome [1] | outcome [2] | outcome [3] | outcome [4] | outcome [5] | outcome [6] | outcome [7] | outcome [8] | outcome [9] | outcome [10] | outcome [11] | outcome [12] | outcome [13] | outcome [14] | outcome [15] | outcome [16] | outcome [17]

NNc1ccc(Cc2ccc(Cl)cc2Cl)nn1
inactive: outcome [1] | outcome [2] | outcome [3] | outcome [4] | outcome [5] | outcome [6] | outcome [7] | outcome [8] | outcome [9] | outcome [10] | outcome [11] | outcome [12] | outcome [13] | outcome [14] | outcome [16] | outcome [17]
active: potentiation [15] 15.2%

CCCC1C(=O)Nc2ccccc2N1C(=O)c1ccc(C(C)(C)C)cc1 (stereo not given)
inactive: outcome [1] | outcome [2] | outcome [3] | outcome [4] | outcome [5] | outcome [6] | outcome [7] | outcome [8] | outcome [9] | outcome [10] | outcome [11] | outcome [12] | outcome [13] | outcome [14] | outcome [16] | outcome [17]
active: potentiation [15] 30.4%

CCOC(=O)CC(NC(=O)c1cc2cc(Cl)cc(Cl)c2oc1=O)c1cccc([N+](=O)[O-])c1 (stereo not given)
active: potentiation [4] 35%
inactive: outcome [1] | outcome [2] | outcome [3] | outcome [5] | outcome [6] | outcome [7] | outcome [8] | outcome [9] | outcome [10] | outcome [11] | outcome [12] | outcome [13] | outcome [14] | outcome [15] | outcome [16] | outcome [17]

O=C(/C=C/c1ccccc1Cl)N(c1ccccn1)C1CCCCC1
inactive: outcome [1] | outcome [2] | outcome [3] | outcome [4] | outcome [5] | outcome [6] | outcome [7] | outcome [8] | outcome [9] | outcome [10] | outcome [11] | outcome [12] | outcome [13] | outcome [14] | outcome [15] | outcome [16] | outcome [17]

COc1cc(S(=O)(=O)N2CCC(N3CCCCC3)CC2)ccc1-n1cnnn1
active: potentiation [3] 12% | potentiation [4] 8% | potentiation [15] 13.4%
inactive: outcome [1] | outcome [2] | outcome [5] | outcome [6] | outcome [7] | outcome [8] | outcome [9] | outcome [10] | outcome [11] | outcome [12] | outcome [13] | outcome [14] | outcome [16] | outcome [17]

Cn1ncc(C#N)c1/N=C/N(Cc1ccccc1)Cc1ccccc1
inactive: outcome [1] | outcome [2] | outcome [3] | outcome [4] | outcome [5] | outcome [6] | outcome [7] | outcome [8] | outcome [9] | outcome [10] | outcome [11] | outcome [12] | outcome [13] | outcome [14] | outcome [15] | outcome [16] | outcome [17]

CCN(CC)c1ccc(/C=N/NC(=O)CNC(=O)c2ccccn2)cc1
inactive: outcome [1] | outcome [2] | outcome [3] | outcome [4] | outcome [5] | outcome [6] | outcome [7] | outcome [8] | outcome [9] | outcome [10] | outcome [11] | outcome [12] | outcome [13] | outcome [14] | outcome [15] | outcome [16] | outcome [17]

CC(=O)c1c(O)c(C)c(O)c2c1OC1=CC(=O)C(C(C)=O)C(=O)[C@@]12C (stereo not given in full)
active: activation [1] 246% | activation [13] 20.7% | activation [16] 43.3%
inactive: outcome [2] | outcome [3] | outcome [4] | outcome [5] | outcome [6] | outcome [7] | outcome [8] | outcome [9] | outcome [10] | outcome [11] | outcome [12] | outcome [14] | outcome [15] | outcome [17]

O=C(c1ccccc1)c1coc2ccc(O)c(CN3CCOCC3)c12
inactive: outcome [1] | outcome [2] | outcome [3] | outcome [4] | outcome [5] | outcome [6] | outcome [7] | outcome [8] | outcome [9] | outcome [10] | outcome [11] | outcome [12] | outcome [13] | outcome [14] | outcome [15] | outcome [16] | outcome [17]

CCCCN(C(=O)c1cccc2c(=O)c(C)c(-c3ccccc3)oc12)c1ccccc1
active: potentiation [4] 15% | potentiation [15] 12.4%
inactive: outcome [1] | outcome [2] | outcome [3] | outcome [5] | outcome [6] | outcome [7] | outcome [8] | outcome [9] | outcome [10] | outcome [11] | outcome [12] | outcome [13] | outcome [14] | outcome [16] | outcome [17]
